Test results reported in PubChem BioAssay (NCATS).
Inconclusive results are not listed. Where a call stands in place of a potency, no number is given. A number with no mark means an inactive call. Active and inactive are the calls of the source. Calls come from the whole dose curve; as a rule, active = well fitted curve in the direction sought with a large enough effect; inconclusive = small, poorly fitted or top-dose-only effect, or another doubt; inactive = no such curve, though single readings can be large; an effect the other way counts as inactive or inconclusive.

How the values were obtained:
[1] = test system: Zika virus NS2B-NS3 protease; test: Primary screen GU AMC qHTS for Zika virus inhibitors (AID 1347154); note: nearly all actives have a fitted effect of over 70% in size
Outline: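 Fluorogenic AMC-substrate cleavage by noncovalent NS2B-NS3 protease complex (25 nM, pH 8.0 Tris buffer with Tween 20) followed for 15 minutes at room temperature (~20% conversion). Percent inhibition from ex340/em450 signal change, fitted by 4-parameter Hill equation.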

[2] = biological target: Lysine-specific demethylase 5B (Homo sapiens) (UniProt Q9UGL1); test: Optimization screen for KDM5B Histone Demethylases FDH coupled qHTS against the LOPAC library (AID 1347166)
Sequence of Lysine-specific demethylase 5B (Homo sapiens) (Q9UGL1 whole entry, looked up): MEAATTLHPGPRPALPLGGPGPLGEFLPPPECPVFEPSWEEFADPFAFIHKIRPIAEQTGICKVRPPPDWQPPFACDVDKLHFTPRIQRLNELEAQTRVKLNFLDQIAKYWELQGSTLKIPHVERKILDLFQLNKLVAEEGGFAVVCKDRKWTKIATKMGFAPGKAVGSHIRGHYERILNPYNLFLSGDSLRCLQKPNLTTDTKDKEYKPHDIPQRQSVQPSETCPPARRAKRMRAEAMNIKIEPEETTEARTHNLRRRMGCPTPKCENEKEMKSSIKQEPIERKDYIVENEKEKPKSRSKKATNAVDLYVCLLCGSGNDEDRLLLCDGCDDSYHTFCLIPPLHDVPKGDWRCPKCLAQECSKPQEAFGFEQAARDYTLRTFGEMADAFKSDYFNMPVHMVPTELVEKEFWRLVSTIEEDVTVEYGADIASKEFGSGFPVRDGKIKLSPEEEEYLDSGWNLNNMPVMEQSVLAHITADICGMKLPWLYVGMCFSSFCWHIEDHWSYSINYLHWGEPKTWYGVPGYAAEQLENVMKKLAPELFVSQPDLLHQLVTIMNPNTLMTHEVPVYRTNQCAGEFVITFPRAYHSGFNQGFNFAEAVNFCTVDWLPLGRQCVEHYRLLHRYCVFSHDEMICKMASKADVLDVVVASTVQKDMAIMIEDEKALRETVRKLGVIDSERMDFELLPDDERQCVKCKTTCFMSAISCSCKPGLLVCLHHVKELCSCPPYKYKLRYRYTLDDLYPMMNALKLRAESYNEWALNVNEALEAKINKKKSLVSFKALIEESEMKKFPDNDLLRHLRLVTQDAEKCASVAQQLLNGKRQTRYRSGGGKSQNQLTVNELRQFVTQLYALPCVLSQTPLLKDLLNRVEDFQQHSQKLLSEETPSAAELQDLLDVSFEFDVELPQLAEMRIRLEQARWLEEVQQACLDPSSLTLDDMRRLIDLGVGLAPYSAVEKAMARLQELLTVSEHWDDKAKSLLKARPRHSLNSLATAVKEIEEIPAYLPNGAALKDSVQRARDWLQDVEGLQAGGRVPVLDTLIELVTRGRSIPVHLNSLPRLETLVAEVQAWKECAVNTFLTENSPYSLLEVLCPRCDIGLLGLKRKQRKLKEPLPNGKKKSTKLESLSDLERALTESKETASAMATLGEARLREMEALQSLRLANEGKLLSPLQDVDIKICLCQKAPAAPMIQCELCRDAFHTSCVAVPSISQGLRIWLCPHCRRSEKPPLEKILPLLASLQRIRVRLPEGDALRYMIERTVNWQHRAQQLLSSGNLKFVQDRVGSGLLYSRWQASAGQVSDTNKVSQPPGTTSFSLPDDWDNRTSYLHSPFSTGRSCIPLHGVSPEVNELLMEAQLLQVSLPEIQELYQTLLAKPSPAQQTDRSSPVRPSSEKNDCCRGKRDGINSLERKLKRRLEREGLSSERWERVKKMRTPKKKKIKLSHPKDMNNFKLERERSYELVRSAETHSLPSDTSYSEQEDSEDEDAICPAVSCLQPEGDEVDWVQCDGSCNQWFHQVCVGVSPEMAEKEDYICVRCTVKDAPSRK
Outline: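 KDM5BDeltaAP (200nM final) preincubated 10 min with compound, then 12.5uM H3K4Me3, 25uM a-ketoglutarate, ascorbate, Fe(II), NAD+ and FDH added; 50mM HEPES pH 7.5, 0.01% Tween-20. NADH fluorescence (340/450 nm) change over 30 min, room temperature.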

[3] = test system: Zika virus NS2B-NS3 protease (unlinked complex); test: Primary screen GU Rhodamine qHTS for Zika virus inhibitors: Unlinked NS2B-NS3 protease assay (AID 1347159); note: nearly all actives have a fitted effect of over 60% in size; note: potency is the fitted concentration of half-maximal effect
Outline: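 A qHTS format was used, with compound concentrations ranging up to 114 microM. Each compound was preincubated with 25 nM NS2B-NS3 protease, and the substrate was then added at 1.5 microM. Curves were fitted with a 4-parameter Hill model.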

[4] = test system: Zika virus NS2B-NS3 protease (linked construct); test: Primary screen NINDS Rhodamine qHTS for Zika virus inhibitors (AID 1347160); note: nearly all actives have a fitted effect of over 55% in size
Outline: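 Kinetic fluorescence (Ex 480 nm, Em 540 nm) over 15 min with 1.5 microM Rhodamine110 peptide and 25 nM linked protease.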

[5] = Confirmatory screen GU Rhodamine qHTS for Zika virus inhibitors qHTS (AID 1347157); note: nearly all actives have a fitted effect of over 70% in size
Outline: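 In dose–response format, inhibition of unlinked protease (25 nM) was measured with 1.5 microM bis-peptide Rhodamine110 substrate. Aprotinin served as the intraplate control.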

[6] = Confirmatory screen NINDS Rhodamine qHTS for Zika virus inhibitors (AID 1347161);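 note: purified Zika NS2B-NS3 protease with linked NS2B cofactor domain and Rhodamine110 peptide substrate; series mostly up to about 110 µM; nearly all actives have a fitted effect of over 60% in size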
Outline: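 Aprotinin served as in-plate control. Conditions: 25 nM linked NS2B-NS3, pH 8.0 Tris buffer, titrated compounds, 15 min preincubation and 15 min reaction with 1.5 microM Rhod110 substrate at room temperature.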

[7] = Tertiary RLuc qRT-PCR qHTS assay for Zika virus inhibitors (AID 1347169); note: top concentration of the series differs between compounds; nearly all actives have a fitted effect of over 55% in size
Outline: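 Inhibition of ZIKV-RLuc replication in Vero cells, read as Renilla luminescence 1-1.5 hrs after live-cell substrate addition, following 48-72 hrs infection at MOI 1-2 in presence of compound.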

For `C[N+](C)(C)CCOC(=O)CBr`, the Potency [1] was “inactive” and the Potency [2] was “inactive”.

With `Clc1ccc(N2C[C@H]3CC[C@@H](C2)N3)nn1` the Potency [3] was “inactive” and the Potency [4] was “inactive”.

With `Clc1ccc(OCC2=NCCN2)cc1Cl` the Potency [3] was “inactive” and the Potency [4] was “inactive”.

In the case of `CC(N)Cc1c[nH]c2ccccc12` (centres undefined), the Potency [3] is reported as “inactive” and the Potency [4] is reported as “inactive”.

With `Cc1cc(C(=O)CN2CCCC2)c(C)n1-c1ccc(F)cc1` the Potency [3] was “inactive” and the Potency [4] was “inactive”.

In the case of `CCc1c(C(=O)C(N)=O)c2c(OCC(=O)OC)cccc2n1Cc1ccccc1`, the Potency [3] is reported as “inactive” and the Potency [4] is reported as “inactive”.

With `Cc1cn(C[C@H](N)C(=O)O)c(=O)n(Cc2cc(-c3ccccc3)sc2C(=O)O)c1=O` the Potency [3] was “inactive” and the Potency [4] was “inactive”.

With `CCCN(CCC)[C@@H]1CCc2cccc(O)c2C1` the Potency [1] was “inactive” and the Potency [2] was “inactive”.

In the case of `CC(C)[C@@]1(NC(=O)[C@@H]2C[C@@H]3c4cccc5[nH]cc(c45)C[C@H]3N(C)C2)O[C@@]2(O)[C@@H]3CCCN3C(=O)[C@H](Cc3ccccc3)N2C1=O`, the Potency [1] is reported as “inactive” and the Potency [2] is reported as “inactive”.

For `COC(=O)C1(C)CCC(=O)C2(C)c3c(O)cc(C(C)C)cc3C(O)C(OC(C)=O)C12` (centres undefined), the Potency [3] was “inactive”.

In the case of `CCCCCCn1c(=O)c(C(=O)Nc2ccc(C(=O)OCCC)cc2)c(O)c2ccccc21`, the activity change, negative = inhibition [3] is reported as -4.23% [at 19.1 µM] and the outcome [4] is reported as “inactive [at 10.7 µM]”.

In the case of `Oc1ccc2c3c1O[C@H]1c4[nH]c5ccccc5c4C[C@@]4(O)C(C2)N(CC2CC2)CCC314` (some centres undefined), the Potency [1] is reported as “inactive” and the Potency [2] is reported as “inactive”.

With `C/C=C(\C)C(=O)OC1C(C)OC(OC2C(C)OC(OC3CCC4(C)C(=CCC5C4CCC4(C)C(C(C)OC6OC(COC7OC(CO)C(O)C(O)C7O)C(O)C(O)C6O)CCC54O)C3)CC2OC)C(O)C1OC` (centres undefined) the Potency [3] was “inactive” and the Potency [4] was “inactive”.

With `CCCN(CCC)C1Cc2cc(OC)c(OC)cc2C1` the Potency [1] was “inactive” and the Potency [2] was “inactive”.

For `C=CC(C)(O)CC/C=C(\C)C(=O)O[C@H]1[C@H](O)[C@@H](CO)O[C@@H](OC(=O)[C@]23CCC(C)(C)CC2C2=CCC4[C@@]5(C)CC[C@H](O[C@@H]6O[C@H](CO[C@@H]7OC[C@H](O)[C@H](O)[C@H]7O[C@@H]7OC[C@@H](O)[C@H](O)[C@H]7O)[C@@H](O)[C@H](O)[C@H]6O)C(C)(C)C5CC[C@@]4(C)[C@]2(C)CC3)[C@@H]1OC1OC(C)C(O[C@@H]2OC[C@@H](O)[C@H](O[C@@H]3OC[C@@H](O)[C@H](O)[C@H]3O)[C@H]2O)C(O)C1O` (some centres undefined), the activity change, negative = inhibition [3] was 50.7% [at 19.1 µM] and the activity change, negative = inhibition [4] was 33.2% [at 10.7 µM].

In the case of `c1ccc2c(c1)[I+]c1ccccc1-2`, the Potency [1] is reported as “inactive” and the Potency [2] is reported as “inactive”.

For `CCN1CC2(COC)C3[C@@H](OC)C4C1C3(C1C[C@]3(O)[C@H](OC(=O)c5ccccc5)C1[C@]4(OC(C)=O)[C@@H](O)[C@@H]3OC)[C@H](OC)C[C@H]2O` (some centres undefined), the Potency [5] was “inactive”, the Potency [3] was 89.1 µM (active) and the Potency [4] was “inactive”. For the same compound, the Potency [6] was “inactive” and the Potency [7] was “inactive”.

With `Oc1cc(Cl)c(Cl)cc1Cl` the Potency [5] was “inactive” and the activity change, negative = inhibition [7] was -13.8% [at 5.25 µM].

With `C[C@]12CC[C@@H](O)C[C@H]1CC[C@@H]1[C@@H]2CC[C@]2(C)C(=O)CC[C@@H]12` the Potency [3] was “inactive” and the Potency [4] was “inactive”.

For `C[C@]12CC[C@H]3[C@@H]([C@H](O)CC4=CC(=O)CC[C@@]43C)[C@@H]1CC[C@@H]2O`, the Potency [3] was “inactive” and the Potency [4] was “inactive”.

For `COC1C(O)C(C)OC(OC2C(CO)O[C@@H](O[C@@H]3CC4CCC5C(CC[C@]6(C)[C@@H](C7=CC(=O)OC7)CC[C@]56O)[C@@]4(C)[C@H](O)C3)C(O)C2O)C1O` (some centres undefined), the Potency [3] was “inactive” and the Potency [4] was “inactive”.
